Screens: PubChem BioAssay, several laboratories
This is a sample that favours compounds with a hit; in the whole collection about 1.8% have one here.
sdo1 growth: sdo1-depleted yeast growth rescue; AID 817; actives 0.21% (n = 140,000); z-score at 10 µM; S. cerevisiae sdo1-depleted JHY4D growth rescue, OD600 30 h; active compounds read high; pdr5 snq2 efflux-pump mutant strain;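 active = z-score above 3 at both the 24 hr and the 30 hr optical density reads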;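 note: z-score against mean and SD of all compound wells on the same plate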
Measles CPE: protection of cells from measles virus; AID 841; protection (pct of control), % at 4 µM; Measles virus-infected cells, CPE protection, absorbance; actives 1.5% (n = 140,000); in the data active = protection mostly above about 24%, no sharp cut-off; inactive = mostly below about 26%
Phagocyt inh: blocks phagocytosis by macrophages; J774A.1 macrophage IgG-bead phagocytosis, imaging; inhibition, % at 5 µM; actives 0.07% (n = 110,000);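 active = inhibition above the mean of the plate negative controls plus 5 SD, cut at about 13% in these data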;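 note: phagocytic index as fraction of beads internalized from green versus red external bead signal; plate controls were DMSO negative control for no effect and cytochalasin-D positive control for full effect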
* = called active by the depositor; nt = no result given.

SMILES | sdo1 growth | Measles CPE | Phagocyt inh
CCCCN(C(=O)Cc1cccs1)c1nnc(-c2cccnc2)s1 | -0.45 | 1.7 | nt
CCCOc1ccc(C2C(C(=O)c3ccco3)=C(O)C(=O)N2CCN2CCOCC2)cc1OC (configuration not stated) | 0.42 | 46.9* | nt
CN(C)c1ccc(/C=[N+](\[O-])C2SC(=S)N(C)C2(C)C)cc1 (configuration not stated) | -0.28 | 15.8 | 2.3
Cc1nn(Cc2cccc(C(=O)NCC(C)C)c2)c(C)c1Br | -0.63 | 27.2* | nt
O=C1COc2ccc(C(=O)COC(=O)Cn3cnc4ccccc43)cc2N1 | -0.05 | 27.5 | 0.0
c1ccc(CCn2c3ccccc3c3nnc(SCc4ccc5nonc5c4)nc32)cc1 | 0.41 | 24.2* | 0.5
Cc1sc2nc(CN(C(=O)NC3CCCCC3)C3CCCCC3)[nH]c(=O)c2c1C | -1.33 | 14.5 | nt
COc1ccc(-c2cc(C(F)(F)F)nc(NCc3ccco3)n2)cc1OC | -0.29 | 4.2 | nt
O=C(NCc1nc2ccccc2[nH]1)c1cc2ccccc2oc1=O | 0.9 | 86.1* | 0.5
CC1(C)CC(=O)C2=C(C1)Nc1cc3c(cc1C2c1ccc2c(c1)OCO2)OCO3 (configuration not stated) | -0.36 | 12.0 | nt
C/C(=N/NC(=O)c1cccs1)c1ccc(NC(=O)COc2ccc(Cl)cc2Cl)cc1 | -0.47 | 2.4 | nt
COc1ccc2c(C(=O)CN3CCN(c4ccccc4)CC3)c[nH]c2c1 | -0.21 | 27.6* | -0.9
CC(=O)CC(c1ccc([N+](=O)[O-])cc1)c1c(O)c2ccccc2oc1=O (configuration not stated) | 0.79 | 36.5* | -0.3
CN1CCN(S(=O)(=O)c2ccc3[nH]c(=O)oc3c2)CC1 | 0.07 | 39.6* | 1.1
CSc1c(CC(=O)Nc2ccc(F)cc2)n(Cc2ccccc2)c2ccccc12 | -0.67 | 5.4 | -10.4
CC(C)(C)CC(C)(C)NC(=O)CSCC(=O)Nc1ccc2ccccc2c1 | -2.49 | 12.2 | nt
CCS(=O)(=O)N1CCCC(C(=O)NCc2ccccc2Cl)C1 (configuration not stated) | 0.7 | 6.2 | nt
Nc1ccc(S(=O)(=O)N2CCCc3ccccc32)cc1 | -0.94 | 3.1 | -0.9
CC1(C)CC(=O)C2=C(C1)Nc1ccccc1NC2c1ccc2c(c1)OCO2 (configuration not stated) | -0.22 | 41.4* | 0.2
COC(=O)c1cccc(NC(=O)CSc2nnnn2C)c1 | 0.75 | 3.5 | 0.5
COc1cc(/C=N/NC(=O)c2nc(C)cc(C)n2)ccc1O | 0.71 | 5.1 | -1.6
CCCn1nnc(NC(=O)C(C)Oc2ccc(Cl)cc2Cl)n1 (configuration not stated) | 0.48 | 47.0* | -0.7
O=C(NS(=O)(=O)c1ccc(NC(=O)C2CCCO2)cc1)c1ccccc1 (configuration not stated) | -0.36 | 2.1 | nt
CN(C(=O)c1ccncc1)c1nnc(-c2cnccn2)s1 | 0.23 | 31.6* | -1.5
O=C(Nc1ccccc1)ON=C1CCCC1 | -0.78 | 22.1 | nt
SMILES | sdo1 growth | Measles CPE | Phagocyt inh
O=C1CSC(c2ccccn2)N1c1ccc2ccccc2c1 (configuration not stated) | 0.05 | 4.9 | -3.4
CC(C)c1ccc(S(=O)(=O)N2CCN(C(=O)c3cccc(F)c3)CC2)cc1 | 0.37 | 1.7 | -1.1
O=[N+]([O-])c1cc(/C=N/O)ccc1SCc1ccccc1 | -1.18 | 75.5* | nt
O=S(=O)(/N=C(/Nc1ccccn1)c1ccc(Cl)cc1)c1ccc(Cl)cc1 | -0.41 | 7.1 | -11.1
CCN1CN(Cc2ccco2)CNC1=S | 0.26 | 12.7 | 3.4
COC(=O)c1c(C(=O)OC)c(-c2ccc(Cl)cc2)n2c1CCC2 | -0.01 | 8.5 | nt
CC1CCc2nc(N)c(C#N)c(-c3ccncc3)c2C1 (configuration not stated) | -0.15 | 19.2 | -0.4
CCOc1cc(C2NC(=O)NC(C)=C2C(=O)OCc2ccccc2)ccc1O (configuration not stated) | 0.32 | 46.6* | -0.3
Cc1ccc(CNC(=O)C23CN(Cc4ccccc4)CC2C(c2ccc([N+](=O)[O-])cc2)=NO3)cc1 (configuration not stated) | -0.26 | 41.3* | -1.9
O=C(CSc1nc2cc(C(F)(F)F)ccc2n1Cc1ccccc1)NC1CCS(=O)(=O)C1 (configuration not stated) | 0.31 | 2.8 | -0.6
CC(=O)N1CCN(C2c3cccc4cccc(c34)C2NS(=O)(=O)c2ccccc2)CC1 (configuration not stated) | 0.28 | 3.7 | 2.3
CC1(C)COC(c2ccc(F)c([N+](=O)[O-])c2)=N1 | 0.74 | 6.0 | -6.3
COCCOc1ccc(C(F)(F)F)cc1NC(=O)c1ccccc1F | -0.05 | 6.0 | -2.1
